Source: PubChem BioAssay
Activity calls are given as the source filed them.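 How the source made its calls, unless noted: active means compounds whose cell count with miR-34 switched on is under 0.7 times the count with it off; inactive means the rest.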 *1 amine or outer side, *2 acyl side, *3 side chain or, on linkers, in order; H or OH if unused. Where a SMILES comes first, the peptide text is derived from it. Bridges are numbered along the chain shown (N, C = ends). Roman numbers before positions name the chains, in order. [ ]: non-standard residue; d: D form. Hexamethylenediamine = C(CCCN[*:2])CCN[*:1]; Dip = N[CH](C(=O)O)C(c1ccccc1)c1ccccc1; Chg = N[CH](C(=O)O)C1CCCCC1; NMeA = CN[CH](C)C(=O)O

Assays:
[1] = viability loss with induced miR-34 in A549 – imaging, A549 dox-inducible miR-34, nuclei and caspase counts, primary screen (AID 1347080); details: A549 miR-34 inducible, Hoechst nuclei count, 48 h
[2] = MELAS cybrid and Rieske KO viability enhancers – cell-based, MELAS cybrids, Rieske KO mouse fibroblasts, CellTiter-Glo, primary screen (AID 1508586;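 active means mean z-score across replicates of 1.96 or higher in either the MELAS or the Rieske mutant cell line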;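 further: z relative to plate mean and SD of compound and empty wells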); details: low glucose
[3] = stronger effect = lower value, cell number ratio, induced over uninduced
[4] = measured here: relative caspase fold change +Dox/-Dox
[5] = measured here: total cells with miR-34 induction, stronger effect = lower value
[6] = measured here: total cells without miR-34 induction
[7] = MELAS cybrid survival, CellTiter-Glo 48 h, stronger effect = higher value
[8] = Rieske KO mouse fibroblast survival, CellTiter-Glo 72 h
Further: test concentration not given here.

| SMILES | fold change [1, 3] | fold change [1, 4] | cell count [1, 5] | cell count [1, 6] | z-score [2, 7] | z-score [2, 8] |
| --- | --- | --- | --- | --- | --- | --- |
| Cc1cnc(NC(=O)Nc2cc(Br)c(C)cc2OCC2CNCCO2)cn1 (configuration not stated) | 1.11 (inactive) | 0.742 | 1910 | 1730 | 0.916 (inactive) | -0.0359 |
| CCC(C)C(NC(=O)C(CCC(=O)O)NC(=O)C(CC(C)C)NC(=O)C1CN=C(C(N)C(C)C)S1)C(=O)NC1CCCCNC(=O)C(CC(N)=O)NC(=O)C(CC(=O)O)NC(=O)C(Cc2cnc[nH]2)NC(=O)C(Cc2ccccc2)NC(=O)C(C(C)CC)NC(=O)C(CCCN)NC1=O (configuration not stated) | 1.05 (inactive) | 0.927 | 7610 | 7240 | -0.25 (inactive) | -0.261 |
| CNC(C)C(=O)NC(C(=O)N1CCCC1C(=O)NC(C(=O)NCCCCCCNC(=O)C(NC(=O)C1CCCN1C(=O)C(NC(=O)C(C)NC)C1CCCCC1)C(c1ccccc1)c1ccccc1)C(c1ccccc1)c1ccccc1)C1CCCCC1 (configuration not stated) (I: H-[NMeA][Chg]P[Dip] / II: H-[NMeA][Chg]P[Dip]; linker I:C-II:C via Hexamethylenediamine; configuration not given here) | 0.971 (inactive) | 0.501 | 8750 | 9000 | -0.461 (inactive) | -0.132 |
| CC1COC2=C1C(=O)C(=O)c1c2ccc2c1CCCC2(C)C (configuration not stated) | 1.09 (inactive) | 0.507 | 2070 | 1890 | -0.382 (inactive) | -0.5 |
| Cc1cc(NC(=O)c2cccc(NC(=O)C=CCN(C)C)c2)ccc1Nc1nccc(-c2cccnc2)n1 | 0.969 (inactive) | 0.805 | 6190 | 6390 | -0.659 (inactive) | 0.143 |
| CC[C@]1(O)C[C@H]2CN(CCc3c([nH]c4ccccc34)[C@@](C(=O)OC)(c3cc4c(cc3OC)N(C)[C@@H]3C45CCN4CC=C[C@@](CC)(C(OC(C)=O)[C@]3(O)C(=O)OC)[C@H]45)C2)C1 (some centres not stated) | 1.18 (inactive) | 0.78 | 1480 | 1260 | 0.649 (inactive) | -0.168 |
| COc1ccnc2[nH]cc(C(=O)C(=O)N3CCN(C(=O)c4ccccc4)CC3C)c12 (configuration not stated) | 0.955 (inactive) | 0.698 | 9920 | 10400 | -0.419 (inactive) | 0.811 |
| CCc1cccc2c3c([nH]c12)[C@](CC)(CC(=O)O)OCC3 | 0.926 (inactive) | 0.786 | 7980 | 8620 | -0.475 (inactive) | -0.00521 |
| O=C(Nc1ccccc1)Nc1ccc(-c2ccc(C(=O)C3CCCC3C(=O)O)cc2)cc1 (configuration not stated) | 0.846 (inactive) | 0.729 | 9210 | 10900 | -0.239 (inactive) | 0.453 |
| CC(C)N(CCCNC(=O)Nc1ccc(C(C)(C)C)cc1)CC1OC(n2ccc3c(N)ncnc32)C(O)C1O (configuration not stated) | 0.885 (inactive) | 0.359 | 8440 | 9540 | -0.287 (inactive) | 0.555 |
| CN(C)c1cc(NC(=O)CNC(C)(C)C)c(O)c2c1C[C@H]1C[C@H]3C(N(C)C)C(=O)C(C(N)=O)=C(O)[C@@]3(O)C(=O)C1=C2O (some centres not stated) | 0.917 (inactive) | 1.11 | 8200 | 8950 | -0.43 (inactive) | 0.225 |
| COc1cc(C=CC(=O)N2CCN(CC(=O)N3CCCC3)CC2)cc(OC)c1OC | 0.989 (inactive) | 0.412 | 8470 | 8570 | -0.177 (inactive) | -0.0197 |
| CCN(CC)CCN(Cc1ccc(-c2ccc(C(F)(F)F)cc2)cc1)C(=O)Cn1c(SCc2ccc(F)cc2)nc(=O)c2c1CCC2 | 0.577 (active) | 1.58 | 1110 | 1920 | -0.397 (inactive) | -1.15 |
| S=C=Nc1cccc(NC(=S)NCCCCNC(=S)Nc2cccc(N=C=S)c2)c1 | 0.972 (inactive) | 0.614 | 7440 | 7650 | -0.615 (inactive) | 0.0526 |
| CCOc1ccc2ccccc2c1C(=O)NC1C(=O)N2C(C(=O)O)C(C)(C)S[C@H]12 (some centres not stated) | 1.19 (inactive) | 0.989 | 8800 | 7400 | -0.279 (inactive) | -0.179 |
| COc1cccc2c1C(=O)c1c(O)c3c(c(O)c1C2=O)C[C@@](O)(C(C)=O)CC3O[C@H]1CC(N)C(O)C(C)O1 (some centres not stated) | 0.959 (inactive) | 0.948 | 2300 | 2390 | 2.59 (active) | -0.443 |
| Cc1onc(-c2ccccc2Cl)c1C(=O)NC1C(=O)N2C(C(=O)O)C(C)(C)S[C@@H]12 (some centres not stated) | 0.964 (inactive) | 0.778 | 9670 | 10000 | -0.365 (inactive) | 0.485 |
| CS(=O)(=O)c1ccc(C(O)C(CF)NC(=O)C(Cl)Cl)cc1 (configuration not stated) | 0.937 (inactive) | 0.642 | 8270 | 8820 | 0.0143 (inactive) | -0.0314 |
| O=C1c2c(O)cc(O)cc2OC(c2cc(O)c(O)c(O)c2)C1O (configuration not stated) | 0.92 (inactive) | 0.77 | 9760 | 10600 | -0.325 (inactive) | 0.635 |
| CC(NC(=O)Cc1cc(F)cc(F)c1)C(=O)NC1C(=O)N(C)c2ccccc2-c2ccccc21 (configuration not stated) | 0.913 (inactive) | 0.674 | 8480 | 9280 | -0.38 (inactive) | 1.69 |
| CC(C)(C)c1cc(C=C(C#N)C(N)=S)cc(C(C)(C)C)c1O | 0.89 (inactive) | 0.706 | 3790 | 4260 | -0.383 (inactive) | -0.375 |
| COCCOC(=O)C1=C(C)NC(C)=C(C(=O)OCC=Cc2ccccc2)C1c1cccc([N+](=O)[O-])c1 (configuration not stated) | 1.06 (inactive) | 0.275 | 6590 | 6240 | -0.669 (inactive) | 0.105 |
